The values that follow come from PubChem BioAssay (Tox21).

Molecules are shown by their SMILES. Inconclusive results are not listed. A number with no mark means an inactive call. Activity calls are given as the source filed them. Unless noted, the call rests on the fitted dose curve; in most records, active means well fitted curve in the direction sought with a large enough effect in the repeat runs; inconclusive means weak or mixed curves; inactive means no such curve, though single readings can be large; an effect the other way counts as inactive or inconclusive.

Assay [1] is described as follows: qHTS assay to identify small molecule antagonists of the estrogen related receptor (ERR) signaling pathway - cell viability counter screen (AID 1224818). Further: series mostly up to about 46 µM; on the % scale 0 is the no-effect control and ±100 the full control effect. The method in brief: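 Fluorescence from CellTiter-Fluor, read 30 min after reagent addition at 37 C, measured viability of ERR cells exposed to compounds for 17.5 h. Cells had settled 6 h before dosing.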
(Quantitative high-throughput screening tests each substance at several concentrations.)

Assay [2] can be described thus: qHTS assay to identify small molecule agonists of the estrogen related receptor (ERR) signaling pathway (AID 1224820). Further: on the % scale 0 is the no-effect control and ±100 the full control effect. Put shortly: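 An ERR cell line provided by NTP was seeded at 2,000 cells per well and allowed to settle for 6 h before compounds in DMSO were added. After 18 h at 37 C, luciferase activity was measured by One-Glo luminescence.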
Assay [3] deals with estrogen-related receptor alpha (ERRalpha) with PGC-1alpha coactivator, human. Put plainly: qHTS assay to identify small molecule antagonists of the estrogen related receptor signaling pathway with the pleiotropic PPARgamma coactivator (PGC) (AID 1224821; calls by dose curve; further: nearly all actives have a fitted effect of over 50% in size; further: potency means the concentration at half of the fitted maximal effect;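 on activity change, negative = inhibition: series mostly up to about 46 µM; on the % scale 0 is the no-effect control and ±100 the full control effect; lower luminescence signal means antagonism of PGC/ERR signalling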). The method in brief:
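A PGC/ERR cell line supplied by NTP is seeded, allowed 6 h at 37 C, and treated with test compounds in DMSO for 18 h. Signal is then measured as luciferase luminescence using One-Glo.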

A short description of assay [4]: qHTS assay to identify small molecule antagonists of the estrogen related receptor signaling pathway with the pleiotropic PPARgamma coactivator (PGC) cell viability counter screen (AID 1224822; further: potency means the concentration at half of the fitted maximal effect). The method in brief:
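Fluorescence read-out of CellTiter-Fluor after 30 min at 37 C; PGC/ERR cells, 2,000 per well, had been exposed to DMSO-dissolved compounds for 17.5 h following a 6 h pre-incubation.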

The nature of assay [5]: qHTS assay to identify small molecule agonists of the estrogen related receptor signaling pathway with the pleiotropic PPARgamma coactivator (PGC) (AID 1224823). Further: on the % scale 0 is the no-effect control and ±100 the full control effect. Put shortly:
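Compounds dissolved in DMSO are added by pin tool to PGC/ERR cells that have settled for 6 h, and incubation continues 18 h at 37 C. Reporter output is measured as One-Glo luminescence.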

Assay [6] can be described thus: qHTS assay to identify small molecule antagonists of the estrogen related receptor (ERR) signaling pathway (AID 1224819; further: potency means the concentration at half of the fitted maximal effect; nearly all actives have a fitted effect of over 50% in size). The method in brief:
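Luminescence readout (One-Glo, 30 min, RT) of ERR cell line after 18 h compound exposure at 37 C; cells seeded 2,000/well, pre-incubated 6 h, compounds pinned from DMSO stocks.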

Assay [7] in a line: qHTS assay to identify small molecule antagonists of the estrogen related receptor (ERR) signaling pathway from Tox21 library - cell viability counter screen (AID 1224834). Further: on the % scale 0 is the no-effect control and ±100 the full control effect; nearly all actives have a fitted effect of over 30% in size. The method in brief:
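Multiplexed viability counter screen in ERR cells: 17.5 h compound exposure at 37 C, CellTiter-Fluor added, 30 min at 37 C/5% CO2, fluorescence read.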

The nature of assay [8]: qHTS assay to identify small molecule antagonists of the constitutive androstane receptor (CAR) signaling pathway - cell viability counter screen (AID 1224837). Further: series mostly up to about 92 µM; on the % scale 0 is the no-effect control and ±100 the full control effect; nearly all actives have a fitted effect of over 45% in size. Put shortly:
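Read-out: CellTiter-Fluor fluorescence after 23 hr at 37 C/5% CO2. Cells: HepG2 double-stable for hCAR and CYP2B6-2.2kb. Compounds tested at 15 concentrations in the presence of CITCO, final concentration 50 nM.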

The nature of assay [9]: qHTS assay to identify small molecule antagonists of the estrogen related receptor signaling pathway with the pleiotropic PPARgamma coactivator (PGC) from Tox21 10K library - cell viability counter screen (AID 1224840; active means well fitted cell-killing curve with a large enough effect in the repeat runs, not every such curve was filed as active; further: on the % scale 0 is the no-effect control and ±100 the full control effect; nearly all actives have a fitted effect of over 40% in size). The method in brief: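 Fluorescence read-out of CellTiter-Fluor viability reagent, added after cells had been exposed to compound in DMSO for 17.5 h at 37 C; 30 min development at 37 C/5% CO2. Cells: PGC/ERR line, 2,000/well.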

In assay [10] the target is Thyrotropin receptor (Homo sapiens) (UniProt P16473). The experiment in a line: qHTS assay to identify small molecule agonists of the thyroid stimulating hormone receptor (TSHR) signaling pathway (AID 1224843; calls by dose curve; further: on the % scale 0 is the no-effect control and ±100 the full control effect; nearly all actives have a fitted effect of over 45% in size). Put shortly: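 Agonist activity read as cAMP rise via d2/cryptate HTRF competition, 1 h room-temperature detection, in HEK293 cells expressing TSHR. Fifteen-point titrations, each run in triplicate, with a 30 min room-temperature incubation beforehand.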

The nature of assay [11]: qHTS assay to identify small molecule agonists of H2AX (AID 1224845; active means well fitted activation curve with a large enough effect in the signal ratio in the repeat runs, not every such curve was filed as active; the % refers to the signal ratio; further: on the % scale 0 is the no-effect control and ±100 the full control effect). Put shortly:
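Phospho-H2AX Ser139 measured by HTRF (ex 320 nm; em 665 and 620 nm) after 24 hr antibody incubation. Compounds, 15 concentrations, 0.76% DMSO, were applied to CHO-K1 cells for 3hr at 37C before lysis.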

Assay [12] is described as follows: qHTS assay to identify small molecule agonists of the hypoxia (HIF-1) signaling pathway (AID 1224846; active means well fitted activation curve with a large enough effect in the signal ratio in the repeat runs, not every such curve was filed as active; the % refers to the signal ratio; further: on the % scale 0 is the no-effect control and ±100 the full control effect). Put shortly:
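Beta-lactamase FRET read-out (CCF4-AM substrate) from ME-180 cells carrying an HRE-driven bla reporter, after 17 hrs compound exposure at 37C/5% CO2. Cells were seeded at 2,000 per well in 0.5% dialyzed FBS medium and preincubated 5 hrs.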

In assay [13] the target is Luciferin 4-monooxygenase (Photinus pyralis) (UniProt P08659). Put plainly: qHTS assay to identify small molecule inhibitors of firefly luciferase (AID 1224835). Further: series mostly up to about 120 µM; on the % scale 0 is the no-effect control and ±100 the full control effect; nearly all actives have a fitted effect of over 25% in size. The method in brief:
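Inhibition of purified Photinus luciferase is measured by luminescence. Substrate levels (D-luciferin, ATP) sit at their KM values. Each compound is tested in a concentration series.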

Assay [14] in a line: qHTS assay to identify small molecule agonists of the hypoxia (HIF-1) signaling pathway - cell viability counter screen (AID 1224844; calls by dose curve; further: on the % scale 0 is the no-effect control and ±100 the full control effect; nearly all actives have a fitted effect of over 50% in size). The method in brief:
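CellTiter-Glo luminescence read-out, 30 min RT, taken in the same wells as the beta-lactamase HRE reporter assay; HRE-bla ME-180 cells, 0.5% dialyzed FBS, 17 hr compound treatment at 37C, 5% CO2.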

Thyrotropin receptor (Homo sapiens), sequence (P16473 whole entry, looked up): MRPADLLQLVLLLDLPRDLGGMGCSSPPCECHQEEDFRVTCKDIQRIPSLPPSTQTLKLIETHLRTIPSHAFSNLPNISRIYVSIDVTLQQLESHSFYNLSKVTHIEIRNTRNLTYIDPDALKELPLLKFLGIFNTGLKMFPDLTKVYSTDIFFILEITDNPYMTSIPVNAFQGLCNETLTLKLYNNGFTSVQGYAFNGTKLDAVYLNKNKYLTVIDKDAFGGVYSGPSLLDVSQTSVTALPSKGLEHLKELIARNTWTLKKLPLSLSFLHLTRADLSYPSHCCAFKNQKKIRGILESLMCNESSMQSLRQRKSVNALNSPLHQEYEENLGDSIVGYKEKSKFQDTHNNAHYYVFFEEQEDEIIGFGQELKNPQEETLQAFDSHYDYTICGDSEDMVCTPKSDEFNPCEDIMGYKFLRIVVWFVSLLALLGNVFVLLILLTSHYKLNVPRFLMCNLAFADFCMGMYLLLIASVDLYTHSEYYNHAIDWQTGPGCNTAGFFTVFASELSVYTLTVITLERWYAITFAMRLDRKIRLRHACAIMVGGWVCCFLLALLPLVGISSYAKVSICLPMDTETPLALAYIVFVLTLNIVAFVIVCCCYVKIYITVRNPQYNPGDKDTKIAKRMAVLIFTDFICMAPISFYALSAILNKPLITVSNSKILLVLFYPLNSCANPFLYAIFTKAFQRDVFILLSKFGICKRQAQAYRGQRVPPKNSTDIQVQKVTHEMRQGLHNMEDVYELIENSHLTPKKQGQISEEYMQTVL
Luciferin 4-monooxygenase (Photinus pyralis), sequence (P08659 whole entry, looked up): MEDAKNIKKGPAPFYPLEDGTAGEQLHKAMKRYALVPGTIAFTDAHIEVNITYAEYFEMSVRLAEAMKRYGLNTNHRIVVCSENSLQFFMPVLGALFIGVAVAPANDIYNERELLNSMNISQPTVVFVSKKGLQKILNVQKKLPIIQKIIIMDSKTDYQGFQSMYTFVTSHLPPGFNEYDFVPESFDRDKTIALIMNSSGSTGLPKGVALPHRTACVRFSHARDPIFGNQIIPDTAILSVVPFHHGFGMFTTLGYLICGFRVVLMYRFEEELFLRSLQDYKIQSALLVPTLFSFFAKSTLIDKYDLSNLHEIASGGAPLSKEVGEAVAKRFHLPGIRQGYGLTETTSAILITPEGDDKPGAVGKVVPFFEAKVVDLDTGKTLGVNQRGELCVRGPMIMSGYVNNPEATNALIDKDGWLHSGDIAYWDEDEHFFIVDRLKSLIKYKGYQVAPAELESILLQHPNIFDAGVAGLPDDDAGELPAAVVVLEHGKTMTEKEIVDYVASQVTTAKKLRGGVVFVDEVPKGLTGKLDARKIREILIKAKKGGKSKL

Take `O=c1[nH]c2cc(C(F)(F)F)ccc2n1-c1cc(C(F)(F)F)ccc1O`: the Potency entry in assay [1], in assay [2], in assay [3], in assay [4] and in assay [5] was “inactive” throughout.

For the compound `Cc1ccccc1/C=C/C1=NCCN1`, the Potency result in [1], in assay [2] and in assay [5] was “inactive” each time.

In the case of `O=C(CCSCc1ccco1)NNC(=O)N1Cc2ccccc2Oc2ccc(Cl)cc21`, the Potency result in assay [1], in assay [2], in assay [4] and in assay [5] was “inactive” in each case.

With `CCCC(=O)NCCc1c2n(c3ccc(OC)cc13)CCCc1ccccc1-2`, in [6], the Potency is 20.3 µM (active). For the same compound, the Potency result in assay [2] is “inactive”.

As to `CN1C2CC(OC(=O)[C@H](CO)c3ccccc3)CC1C1OC12` (stereo partly specified), the Potency result in [1] and in assay [4] was “inactive” each time.

As for `N=C(N)c1ccc(N)cc1`, the Potency result in [1], in assay [4] and in assay [5] was “inactive” each time.

As for `O=C(CCc1ccncc1)NNC(=O)N1Cc2ccccc2Oc2ccc(Cl)cc21`, the Potency entry in assay [1], in [4] and in [5] was “inactive” throughout.

Regarding `CC(C)(C)NCC(O)COc1nsnc1N1CCOCC1` (stereo unspecified), the Potency entry in [1] and in [4] was “inactive” in each case.

For the compound `CCCCCCCCCCCCCCC[C@H](O)[C@H](N)CO`, the Potency result in assay [1] and in [4] was “inactive” each time.

In the case of `CCN(CC)CCCCCCCCOC(=O)c1cc(OC)c(OC)c(OC)c1`, the Potency entry in assay [1], in assay [3] and in [5] was “inactive” throughout.

With `Clc1ccc(N2CCN(Cc3cc4ccccn4n3)CC2)cc1`, the Potency entry in assay [1], in [2] and in assay [5] was “inactive” in each case.

Consider `CC(=O)SC1CC2=CC(=O)CC[C@]2(C)C2CC[C@@]3(C)C(CC[C@@]34CCC(=O)O4)C12` (stereo partly specified), for which the Potency result in assay [1] and in assay [4] was “inactive” each time.

On to `COc1cc(C(O)CO)ccc1O` (stereo unspecified), for which the Potency entry in assay [1] and in assay [4] was “inactive” throughout.

Consider `CN(C)CCC(c1ccc(Br)cc1)c1ccccn1` (stereo unspecified), for which the Potency result in assay [1] and in assay [4] was “inactive” throughout.

As to `C/C(=C\c1ccc(C(=O)O)cc1)c1ccc2c(c1)C(C)(C)CCC2(C)C`, the Potency result in assay [1], in [4], in [7], in assay [8], in [9] and in assay [10] was “inactive” throughout. Further, the Potency entry in assay [11] and in assay [12] was “inactive” throughout.

`CN1C2CCC1CC(OC(=O)C(CO)c1ccccc1)C2` (stereo unspecified): the Potency entry in [1] and in [4] was “inactive” each time.

As for `O=C1NC(O)=NC1(c1ccccc1)c1ccccc1`, the Potency result in assay [1] and in assay [4] was “inactive” each time.

Consider `CC(C)NC[C@H](O)COc1cccc2ccccc12`, for which the Potency result in assay [1] and in assay [4] was “inactive” in each case.

With `CCC1(O)CC2CN(CCc3c([nH]c4ccccc34)[C@@](C(=O)OC)(c3cc4c(cc3OC)N(C=O)C3[C@]45CCN4CC=C[C@@](CC)([C@@H](OC(C)=O)[C@]3(O)C(=O)OC)[C@H]45)C2)C1` (stereo partly specified), the Potency result in assay [1] and in assay [4] was “inactive” in each case.

On to `N=C(N)c1ccc(OCCCCCOc2ccc(C(=N)N)cc2)cc1` (tested in a mixture with another compound), for which the Potency entry in assay [1], in assay [4] and in assay [5] was “inactive” throughout.

As for `CC(C)NC[C@H](O)COc1ccc(CC(N)=O)cc1`, the Potency entry in [1] and in [4] was “inactive” each time.

For the compound `CCCCOC(=O)NS(=O)(=O)c1sc(CC(C)C)cc1-c1ccc(Cn2c(CC)nc3c(C)cc(C)nc32)cc1`, in assay [6], the Potency was 11.9 µM (active). Besides, in assay [2], the Potency entry was “inactive”.

Consider `COc1cc2ncnc(Nc3cccc(Cl)c3)c2cc1OC`, for which the Potency result in [1] and in assay [4] was “inactive” each time. Also, the viability change, negative = cytotoxic in [7] was -12.2% [at 19 µM]; in [9] it was -14.4% [at 19 µM]. Moreover, the activity change, negative = inhibition in assay [13] was -1.79% [at 23.6 µM]. In addition, the activity change, negative = cytotoxicity in assay [8] was -20.1% [at 19 µM]; in assay [14], -10.3% [at 15.8 µM]. The activation in [10] is -0.89% [at 19 µM]; in assay [12], 0.103% [at 15.8 µM]. In addition, the activation (H2AX phosphorylation) in assay [11] is 1.29% [at 31.6 µM].

For the compound `S=C(S)N1CCCC1`, the Potency entry in assay [1] and in assay [5] was “inactive” each time. Besides, the Potency in assay [3] is 3.22 µM (active); in [4], 0.287 µM (active).

In the case of `COc1cc([C@@H]2c3cc4c(cc3[C@H](O)C3COC(=O)[C@@H]32)OCO4)cc(OC)c1OC` (stereo partly specified), the Potency result in assay [1] and in [4] was “inactive” throughout.

Take `Oc1cc(O)c2c(c1)O[C@H](c1ccc(O)c(O)c1)[C@@H](O)C2`: the Potency result in [1] and in assay [4] was “inactive” each time.

With `CC1CC2C3CCC4=CC(=O)C=C[C@]4(C)[C@@]3(F)[C@@H](O)C[C@]2(C)[C@@]1(O)C(=O)CO` (stereo partly specified), the Potency result in [1] and in [4] was “inactive” throughout.
